Compound activity as filed in PubChem.
Most compounds without a hit are left out; they make up all but 2.8% or so of the library.
p-CIP stab down – compounds decreasing mouse p/CIP protein stability; Q05BA5; F442A p/CIP-EGFP cells, EGFP fluorescence, 16 h; decrease of EGFP signal, % at 10 µM; 290,000 tested, 0.01% active;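 active means EGFP signal decrease of at least 30% at 10 µM or well 3 SD below plate mean, unless failing retest; inactive means the rest, including hits failing retest or dose response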
PolyA inhibitor – inhibitors of polyadenylation in S. cerevisiae. S. cerevisiae SKY197-pL101 polyadenylation reporter, beta-gal luminescence; efflux-impaired pdr1/pdr3 knockout yeast; score 100 = 6 SD above DMSO. activity score, % at 12 µM. 300,000 tested, 0.02% active;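 active means lowest replicate activity score at least 50, where 100 means six control SD above control mean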;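 further: yeast exposed to compound for 9 h at 30 °C; higher score means more reporter readthrough which indicates perturbed polyadenylation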
HIF activator – HIF pathway transcriptional activation; U2OS HRE-luciferase reporter, luminescence; normalized: DMSO 0%, desferrioxamine 100%; activation, % at 7.5 µM (by protocol); 300,000 tested, 0.32% active; AID 1910;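 active means mean activation of at least 10% of the iron chelator positive control signal, with at least half of replicates also reaching 10%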
AHR act – activates the human aryl hydrocarbon receptor; AHR-responsive luciferase reporter cells, luminescence; activation, % at 5 µM; 320,000 tested, 2.5% active; in the data active means activation above about 47%;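 further: 0% = vehicle wells and 100% = reference agonist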
Target sequence (P35869 whole entry, looked up): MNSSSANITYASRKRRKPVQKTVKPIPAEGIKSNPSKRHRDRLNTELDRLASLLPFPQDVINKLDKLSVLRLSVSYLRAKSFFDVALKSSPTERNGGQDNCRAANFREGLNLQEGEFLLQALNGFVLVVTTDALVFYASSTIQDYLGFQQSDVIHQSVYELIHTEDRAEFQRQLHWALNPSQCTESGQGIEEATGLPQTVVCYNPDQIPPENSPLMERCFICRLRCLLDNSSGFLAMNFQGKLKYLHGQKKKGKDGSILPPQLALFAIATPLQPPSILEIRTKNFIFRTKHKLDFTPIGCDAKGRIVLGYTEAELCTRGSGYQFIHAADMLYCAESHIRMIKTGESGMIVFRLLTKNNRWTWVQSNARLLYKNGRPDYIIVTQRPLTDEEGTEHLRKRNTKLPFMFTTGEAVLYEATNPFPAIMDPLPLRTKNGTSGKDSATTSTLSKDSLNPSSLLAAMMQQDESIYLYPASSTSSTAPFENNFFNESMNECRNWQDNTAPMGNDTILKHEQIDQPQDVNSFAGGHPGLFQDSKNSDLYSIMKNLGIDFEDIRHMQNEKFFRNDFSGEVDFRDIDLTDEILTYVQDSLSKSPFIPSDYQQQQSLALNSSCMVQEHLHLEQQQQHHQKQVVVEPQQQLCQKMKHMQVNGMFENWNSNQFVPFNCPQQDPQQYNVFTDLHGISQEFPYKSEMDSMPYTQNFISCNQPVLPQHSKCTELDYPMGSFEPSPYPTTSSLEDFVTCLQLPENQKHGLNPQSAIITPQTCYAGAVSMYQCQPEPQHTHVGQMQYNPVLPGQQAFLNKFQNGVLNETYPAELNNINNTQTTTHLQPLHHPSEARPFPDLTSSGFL
Platelet DG rel – platelet dense granule release activity; inhibition, %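 (compounds screened at 7.5 µM in platelet-rich plasma)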; human platelet-rich plasma, SFLLRN dense granule ATP release, luminescence; AID 1663; 300,000 tested, 0.22% active;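 active means mean replicate score, as percent of positive control, at or above 50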
* marks the source's active call; other numbers are inactive results; ? = inconclusive; · = no result given.

SMILES	p-CIP stab down	PolyA inhibitor	HIF activator	AHR act	Platelet DG rel
S=c1nc(-c2csc3c2CCCC3)[nH][nH]1	13.0	1.9	-0.1	5.2	-9.3
CC(=O)c1ccc(Nc2cc(C)nc3c(C)cccc23)cc1	-8.1	-9.4	2.9	49.3*	-4.0
COc1ccc(Nc2nc(N)c([N+](=O)[O-])c(N3CCOCC3)n2)cc1	-1.9	-17.2	0.4	17.2	-1.7
CC(=O)Nc1sc(N/N=C\c2ccccc2Cl)nc1-c1cccs1	4.7	3.1	0.0	59.0*	7.1
CCc1nnc(NC(=O)COc2ccc3c(c2)OCO3)s1	-2.7	10.4	0.5	37.9	-2.3
CC1(C)CC2CC(C)(CN2S(=O)(=O)c2ccc(F)cc2F)C1 (centres undefined)	·	·	·	-0.9	·
C#CCOc1nc(Nc2cccc([N+](=O)[O-])c2)nc(OCC#C)n1	2.7	-11.6	0.1	52.3*	0.4
O=C(CNC(=O)c1ccc(Cl)cc1Cl)OCCOc1ccccc1F	·	·	·	0.7	·
COc1cc(/C=C/c2ccc3cccc(O)c3n2)cc(OC)c1OC	-17.9	-10.3	4.1	-2.8	-2.2
CCCn1c(SCC(=O)NNC(=O)c2ccc(C)cc2)nnc1C(C)C	-3.6	13.2	0.1	-6.8	-8.2
CCc1nnc(NC(=O)CSc2nnc(-c3ccco3)n2CCOC)s1	5.0	-12.7	-0.3	0.5	6.6
COc1ccc(C)cc1Nc1n[n+](-c2ccccc2)c(-c2ccc(NC(C)=O)cc2)s1	-3.0	6.3	-0.9	65.3*	1.4
CCCC(C)NC(=O)CSc1nc2ccc(C)cc2[nH]1 (centres undefined)	9.9	-9.4	0.7	51.0*	1.4
CCCCCCSc1ccc(-c2nc3ccc(Cl)cn3c2NCCCC)cc1OC	·	·	·	1.7	·
Fc1ccc(Br)cc1C1C=C(c2cccnc2)Nc2ncnn21 (centres undefined)	-9.6	16.6	-0.2	58.8*	-16.4
CCOC(=O)c1ccc(Oc2nc(OC)cc(OC)n2)cc1	-4.7	1.6	-0.1	3.4	-0.4
Cc1nnc(-c2ccccc2)c(=O)n1/N=C/c1c(O)ccc2ccccc12	-14.2	-0.5	68.8*	11.4	-26.2
CCCCCCCC1CC(=O)C=C(C)C1C(=O)OCC (centres undefined)	-5.5	4.3	80.6*	0.7	16.1
COc1ccccc1NC(=O)C/C(C)=N/NC(=O)COc1c(Br)cc(Br)cc1OC	4.2	-14.0	0.5	10.4	-5.8
O=c1cc(-c2c(F)c(F)c(F)c(F)c2F)oc2c(F)c(F)c(F)c(F)c12	-31.9	-64.9	-0.5	4.7	5.5
O=[N+]([O-])c1ccc2nnn(O)c2c1	-13.9	4.2	-0.2	18.6	-9.3
Cc1[nH]n(-c2ccccc2)c(=O)c1N=Nc1nccs1	7.1	12.6	0.1	86.4*	4.9
COc1ccc(CCNC(=O)C2CC3Cn4c(nc5ccccc54)C3N2c2ccccc2)cc1 (centres undefined)	·	-8.4	-0.7	1.4	0.6
O=[N+]([O-])c1ccccc1Nc1nc(-c2cccnc2)cs1	-5.2	-7.1	0.8	52.2*	1.3
CCc1ccc(C(=O)Nc2ccc(C)c(NS(C)(=O)=O)c2)cc1	-7.3	-5.8	0.7	64.7*	0.4
SMILES	p-CIP stab down	PolyA inhibitor	HIF activator	AHR act	Platelet DG rel
Cc1cc(C)n(-c2nc3ccccc3c(=O)n2OCc2ccc(Cl)cc2)n1	-5.3	5.6	0.2	49.4*	-5.2
Cc1cccc(OCC(=O)Nc2nc(-c3ccncc3)cs2)c1	·	·	·	-3.5	·
COc1ccc(C#Cc2c(-c3ccsc3)oc3ccc(N4CCOCC4)cc23)cc1	·	-7.6	-0.1	70.1*	-6.4
CCn1c(SCC(=O)N2CCN(c3ccccc3)CC2)nc2c([nH]c3ccccc32)c1=O	-6.1	3.3	0.2	54.4*	25.7
COc1ccc([C@H]2C=C3CN(C(=O)OC(C)(C)C)S(=O)(=O)[C@H]3C[C@H]2OC(=O)c2cccs2)cc1	-8.6	7.5	-0.5	5.5	11.8
CC1CC(O)C(C)CN1 (centres undefined)	-12.1	-0.7	-0.7	·	15.9
COc1ccc(CCNC(=O)COC(=O)Cn2cnc3c2c(=O)n(C)c(=O)n3C)cc1	·	·	·	-0.3	·
Brc1ccc(C2=Nn3c(nnc3-c3n[nH]c4c3CCC4)SC2)cc1	-18.9	-4.6	0.2	78.2*	-41.4
Cc1cc(C)n2nc(N)c(N=Nc3ccccc3)c2n1	-2.5	-8.5	0.3	60.4*	?
COC(=O)CCCCCc1ccc(C(C)=O)s1	-5.7	-1.8	-30.4	-2.7	-5.5
Fc1ccc(C2=CC(c3ccc(Br)o3)n3ncnc3N2)cc1 (centres undefined)	-23.4	·	·	86.5*	·
NCCCn1c(C(=O)c2ccc(Cl)cc2)c2ccc([N+](=O)[O-])cc2[n+]1[O-]	·	2.6	1.6	40.8	-6.6
CN(C)c1ccc(N/C=C/C(=O)c2ccco2)cc1	-9.3	0.2	1.0	26.6	67.7*
